From PubChem
SMN2 splice enh – increases expression of the SMN2 splice variant. HEK293 SMN2-luciferase splicing reporter, luminescence, 30-36 h. Potency, µM (highest dose often 46.1 µM), for inactives: top-dose activity change, positive = activation, hits mostly activators. actives 2.8% (n = 210,000). AID 1458; note: % of control where 0% means no effect; nearly all actives have a fitted effect of over 55% in size
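qHTS luciferase splicing reporter: luminescence rises when SMN2 exon 7 is included in transfected HEK293 cells. Compound exposure lasted 30-36 h at 37C, with 4.5 mM final sodium butyrate as control, followed by a ONE-Glo read.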
Rab9 prom act – activates the Rab9 promoter; Huh7 Rab9 promoter-luciferase reporter, luminescence, 24 h; Potency, µM (doses to about 9.22 µM), for the others: at the highest dose activation, negative = inhibition, hits mostly activators; actives 2.8% (n = 320,000); note: % of control where 0% means no effect; nearly all actives have a fitted effect of over 60% in size
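Huh7 reporter line, Rab9 promoter upstream of luciferase. Compound exposure 24 h at 37 °C in reduced-serum medium with 10% FBS. Read-out: luminescence.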
ELG1 genotox – genotoxicity induction in ELG1-luciferase HEK293T cells; actives 1.3% (n = 330,000); AID 504466; Potency, µM (top dose mostly 46 µM), for the others: top-dose activity change, positive = activation, usual class: activators; HEK293T ELG1-luciferase reporter, luminescence, 16 h; note: % of control where 0% means no effect; nearly all actives have a fitted effect of over 60% in size
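HEK293T cells expressing luciferase-tagged ELG1 were treated with compound or DMSO for 16 hr at 37°C. Luciferase activity was then read after 30 min with ONE-Glo at room temperature; rising signal flags genetic stress.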
NPC1 promoter act – activates the NPC1 promoter | Huh7 NPC1 promoter luciferase reporter, 24 h | Potency, µM (highest dose often 9.22 µM), inactives show at the highest dose activation, hits mostly activators | actives 2.4% (n = 320,000) | AID 485313; note: % of control where 0% means no effect; nearly all actives have a fitted effect of over 60% in size
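Cells: Huh7 expressing luciferase under the NPC1 promoter, 1500/well. Seeded 2 h, compound added, incubated 24 h at 37 °C. Luciferase reagent, 10 min ambient, then luminescence.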
FLuc counter – inhibits or activates purified firefly luciferase, miR-21 counter-screen. purified FLuc, Km substrates, luminescence inhibition. Potency, µM (series often up to 57.5 µM), without a hit: at the top dose activity change, negative = inhibition, usual class: inhibitors. actives 6.9% (n = 360,000). AID 588342;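 note: plate controls were vehicle for no effect and reference inhibitor for full effect; nearly all actives have a fitted effect of over 55% in size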
Target sequence (P08659 whole entry, looked up): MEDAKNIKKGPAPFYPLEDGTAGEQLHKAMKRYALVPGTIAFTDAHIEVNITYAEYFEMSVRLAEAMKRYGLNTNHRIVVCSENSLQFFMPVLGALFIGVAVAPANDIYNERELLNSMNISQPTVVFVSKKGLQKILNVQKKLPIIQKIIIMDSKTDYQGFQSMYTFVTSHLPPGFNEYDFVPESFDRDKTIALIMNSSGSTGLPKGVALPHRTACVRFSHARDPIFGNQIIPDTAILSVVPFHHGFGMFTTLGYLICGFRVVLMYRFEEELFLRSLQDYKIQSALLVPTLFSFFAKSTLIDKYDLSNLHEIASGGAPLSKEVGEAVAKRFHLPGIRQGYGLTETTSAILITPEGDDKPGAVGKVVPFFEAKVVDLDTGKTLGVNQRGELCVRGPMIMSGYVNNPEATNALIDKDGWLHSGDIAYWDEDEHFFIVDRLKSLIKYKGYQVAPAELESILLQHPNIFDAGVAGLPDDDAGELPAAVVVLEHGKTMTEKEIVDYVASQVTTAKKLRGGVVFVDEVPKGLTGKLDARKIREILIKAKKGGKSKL
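Purified P. pyralis luciferase (10nM final) with 10uM D-luciferin and 10uM ATP (Km levels) in 50mM Tris acetate pH 7.5, 10mM Mg acetate, 0.01% Tween-20, 0.05% BSA; qHTS 6-point titration, ~60 µM downward; luminescence read.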
ELG1 DNA repair – ELG1-dependent DNA repair inhibition. HEK293T ELG1-luciferase reporter, luminescence, 16 h; DNA damage induced by 5-fluorouridine. Potency, µM (top dose mostly 46.1 µM), for inactives: top-dose activity change, negative = inhibition, usual class: inhibitors. actives 2.3% (n = 330,000). AID 504467; note: % is set by controls: 0 for no effect and ±100 for the full control effect; nearly all actives have a fitted effect of over 55% in size
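HEK293T cells expressing luciferase-tagged ELG1 (2,000/well) received 5-Fluorouridine plus compound or DMSO for 16 hr at 37 °C. Luciferase was read by ONE-Glo luminescence after 30 min at room temperature.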
Starred values were filed as active, the others as inactive. Most compounds without a hit are left out; they make up all but 9.3% or so of the library. Calls come from the whole dose curve; as a rule, active = well fitted curve in the direction sought with a large enough effect; inconclusive = small, poorly fitted or top-dose-only effect, or another doubt; inactive = no such curve, though single readings can be large; an effect the other way counts as inactive or inconclusive. Potency is the fitted concentration of half-maximal effect.

Screening Cc1cccc(OCC(=O)NCC(=O)N=Nc2c(O)[nH]c3ccc([N+](=O)[O-])cc23)c1 returned Rab9 prom act 4.0%, ELG1 genotox -9.3%, NPC1 promoter act -4.8%, FLuc counter 4.6% and ELG1 DNA repair 5.1%.
Screening Cc1ccc2cc(/C=N/NC(=O)[C@H](C)NC(=O)OC(C)(C)C)c(Cl)nc2c1 returned SMN2 splice enh 13.9%, Rab9 prom act 0.1%, ELG1 genotox -3.4%, NPC1 promoter act -2.1%, FLuc counter -1.7% and ELG1 DNA repair 18.8%.
O=C(c1nc2ccccc2s1)N1CCSCC1 was read as SMN2 splice enh 10.0%, Rab9 prom act inconclusive, ELG1 genotox 18.4µM*, NPC1 promoter act 23.3%, FLuc counter inconclusive and ELG1 DNA repair inconclusive.
`COc1cc(OC)cc(-c2cc3nc(C)c(CCC(=O)NC(C)CCc4ccco4)c(C)n3n2)c1` (stereo unspecified) gave SMN2 splice enh -15.5%, Rab9 prom act 7.1%, ELG1 genotox -23.0%, NPC1 promoter act -3.9%, FLuc counter 0.9% and ELG1 DNA repair 12.6µM*.
`O=c1c2ccccc2[nH]c(=S)n1CCCN1CCOCC1` gave SMN2 splice enh -0.2%, Rab9 prom act -3.2%, ELG1 genotox 3.5%, NPC1 promoter act -1.4%, FLuc counter 2.5% and ELG1 DNA repair 7.7%.
`COc1ccc(OC)c(NC(=O)c2cccc(NC(=O)c3ccccc3)c2)c1` gave Rab9 prom act 18.7%, ELG1 genotox -2.7%, NPC1 promoter act -1.2%, FLuc counter 16.9µM* and ELG1 DNA repair inconclusive.
For O=C(Nc1nnc(S(=O)(=O)N2CCCCCC2)s1)c1ccccc1Cl the results were Rab9 prom act 2.5%, ELG1 genotox 1.7%, NPC1 promoter act -5.6%, FLuc counter -20.6% and ELG1 DNA repair -0.1%.
For COCCn1c(C)cc(C(=O)COC(=O)c2ccccc2Br)c1C the results were Rab9 prom act -11.2%, ELG1 genotox 0.206µM*, NPC1 promoter act -6.7%, FLuc counter 0.0953µM* and ELG1 DNA repair inconclusive.
CN(C(=O)c1ccco1)c1nnc(C23CC4CC(CC(C4)C2)C3)s1 was read as SMN2 splice enh 15.8µM*, Rab9 prom act inconclusive, ELG1 genotox inconclusive, NPC1 promoter act inconclusive, FLuc counter 9.53µM* and ELG1 DNA repair inconclusive.
`CCOc1ccc(N=CC2=C(O)CC(C)(C)CC2=O)cc1` gave SMN2 splice enh -9.8%, Rab9 prom act -2.1%, ELG1 genotox inconclusive, NPC1 promoter act -1.9%, FLuc counter 23.9µM* and ELG1 DNA repair inconclusive.
For O=C(N/N=C/c1ccccc1O)c1ccc2c(c1)OCO2 the results were Rab9 prom act -17.0%, ELG1 genotox 14.6µM*, NPC1 promoter act inconclusive, FLuc counter 2.69µM* and ELG1 DNA repair inconclusive.
Screening COc1cccc(/C=N/NC(=O)c2c(C)nc3ccc(Br)cn23)c1O returned SMN2 splice enh -103.4%, Rab9 prom act -29.0%, ELG1 genotox 0.2%, NPC1 promoter act -29.9%, FLuc counter inconclusive and ELG1 DNA repair 2.06µM*.
COc1ccc(OC)c(NC(=O)C(=O)NNC(=O)C23CC4CC(CC(C4)C2)C3)c1 was read as Rab9 prom act -3.0%, ELG1 genotox -9.6%, NPC1 promoter act -2.5%, FLuc counter -0.2% and ELG1 DNA repair 29.1µM*.
Screening CCCc1cc(=O)oc2c(C)c(OCC(=O)NCCCn3ccnc3)ccc12 returned Rab9 prom act -0.9%, ELG1 genotox 1.9%, NPC1 promoter act 1.2%, FLuc counter 0.7% and ELG1 DNA repair -7.3%.
O=C(/C=C/c1ccccc1)CC(=O)c1ccccc1O was read as Rab9 prom act inconclusive, ELG1 genotox inconclusive, NPC1 promoter act 25.7%, FLuc counter 15.1µM* and ELG1 DNA repair inconclusive.
`COc1ccc(Nc2nccc3c2nnn3C)cc1` gave SMN2 splice enh inconclusive, Rab9 prom act 2.24µM*, ELG1 genotox 5.8µM*, NPC1 promoter act 1.26µM*, FLuc counter 10.7µM* and ELG1 DNA repair inconclusive.
Screening Cc1c(Cl)cccc1S(=O)(=O)Nc1ccnn1C returned Rab9 prom act 0.2%, ELG1 genotox -0.9%, NPC1 promoter act 2.9%, FLuc counter -2.0% and ELG1 DNA repair -12.0%.
`CCNC(=O)NCCc1c[nH]c2ccc(Cl)cc12` gave SMN2 splice enh -13.2%, Rab9 prom act 10.7%, ELG1 genotox 1.9%, NPC1 promoter act 12.8%, FLuc counter inconclusive and ELG1 DNA repair -0.3%.
`COc1cccc(C(=O)Cn2c(NCCO)nc3ccccc32)c1` gave SMN2 splice enh 3.8%, Rab9 prom act 0.5%, ELG1 genotox 0.4%, NPC1 promoter act -2.3%, FLuc counter -1.8% and ELG1 DNA repair 14.1%.
O=C(N/N=C/c1ccc(OC(=O)c2ccco2)cc1)c1ccccn1 was read as Rab9 prom act 1.78µM*, ELG1 genotox inconclusive, NPC1 promoter act 2.82µM*, FLuc counter 2.69µM* and ELG1 DNA repair inconclusive.
Screening Cc1cc(=O)[nH]c(N/N=C/c2c(C)oc3ccccc23)n1 returned SMN2 splice enh -7.7%, Rab9 prom act 1.8%, ELG1 genotox -7.0%, NPC1 promoter act 0.9%, FLuc counter -14.2% and ELG1 DNA repair 1.4%.
`COc1cccc(NC(=O)Nc2cccnc2)c1` gave Rab9 prom act 4.6%, ELG1 genotox 1.6%, NPC1 promoter act 17.4%, FLuc counter 16.9µM* and ELG1 DNA repair -7.1%.
`CN(C)Cc1ccccc1-c1nccc(N(C)C)n1` gave SMN2 splice enh -25.3%.
For CCCc1cc(C(=O)Nc2cc(OC)ccc2OC)cs1 the results were Rab9 prom act 0.8%, ELG1 genotox 6.7%, NPC1 promoter act -4.8%, FLuc counter 19µM* and ELG1 DNA repair 0.0%.
COc1ccc(-n2c(SCC(=O)N3CCCc4ccccc43)nc3c([nH]c4ccccc43)c2=O)cc1 was read as FLuc counter -0.8%.
For Cc1ccc(Nc2c([N+](=O)[O-])c(=O)oc3ccccc23)cc1C the results were Rab9 prom act -0.7%, ELG1 genotox -2.0%, NPC1 promoter act -4.4%, FLuc counter inconclusive and ELG1 DNA repair 17.6%.
Screening CCCC1CCC(c2ccc(OCC)cc2)=CC1=O (stereo unspecified) returned Rab9 prom act 3.55µM*, ELG1 genotox inconclusive, NPC1 promoter act 2µM*, FLuc counter 6.75µM* and ELG1 DNA repair inconclusive.
CC1(C)N=C(N)N=C(N)N1c1ccc(OCCCOc2ccccc2)c(Cl)c1 was read as Rab9 prom act -35.3%, ELG1 genotox -8.1%, NPC1 promoter act -26.6%, FLuc counter -2.0% and ELG1 DNA repair 2.59µM*.
Screening COc1cccc(C(=O)NCc2ccc3c(c2)OCO3)c1OC returned Rab9 prom act -0.1%, ELG1 genotox 3.1%, NPC1 promoter act -2.2%, FLuc counter -1.9% and ELG1 DNA repair 14.4%.
